The full ranking holds about 68,000 sequences; the median of “fluorescence intensity (a.u.)” is about 9,100, and the highest 2% start at about 16,000. What follows is part of a selection rich in the highest values, with near analogues and random picks from the rest.

OsWRKY34, sequence (Q0JBA9 entry or part of it): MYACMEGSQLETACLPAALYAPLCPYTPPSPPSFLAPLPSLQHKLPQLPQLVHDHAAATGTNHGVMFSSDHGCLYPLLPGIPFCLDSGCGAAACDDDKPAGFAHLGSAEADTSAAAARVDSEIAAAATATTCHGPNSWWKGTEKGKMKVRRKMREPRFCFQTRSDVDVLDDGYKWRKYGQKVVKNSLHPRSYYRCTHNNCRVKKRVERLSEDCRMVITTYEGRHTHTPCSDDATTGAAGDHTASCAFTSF

This assay has as its target OsWRKY34 (Oryza sativa, UniProt Q0JBA9 1-250). Put plainly: protein-binding microarray (RPBM); PBS, 2% BSA, 51.3 ng/ul salmon testes DNA, 50 uM zinc acetate, 200 nM TF, 25 C, 1 h; high values mean tight binding. As to conditions: protein: recombinant; tags: N-terminal polyhistidine and DsRed monomer fusion (pET32a); label: CyDye5-dUTP incorporated in the synthesized complementary strand; 3' TTTTT single-stranded linker to array surface; dsDNA, one strand shown. The gist of the method: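 Binding signal is defined as the fluorescence intensity of each feature in arbitrary units, read on an Axon 4000B scanner. Transcription factors with N-terminal polyhistidine and DsRed fusions came from E. coli BL21-CodonPlus and were purified on Ni–NTA. They were incubated at 200 nM for 1 h at 25 °C on a custom Agilent array that had been made double-stranded with Cy5-dUTP, with 50 µM zinc acetate present, and the array was washed.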
Take “GTCTTTTGATGCGACGCGATGTGACTCGCCCGACCCAACTCGGAGTCACCTAGTGCAG”: the binding signal is 8940 fluorescence intensity (a.u.).
On to “TTAGTTGTTACCTTTGTCTCCTTCGTTGATCCATTGAAAGCGGAGTCACCTAGTGCAG”, for which the binding signal is 10500 fluorescence intensity (a.u.).
“CGAGGTTCTTTGCTTCATACTTTTTTTTGGTGTTCTACTTCGGAGTCACCTAGTGCAG”: the binding signal was 11200 fluorescence intensity (a.u.).
The result for “CCATTCCTCTGTTTACCTCTGCTCTGTATACATACTCCGGCGGAGTCACCTAGTGCAG” reads 9220 fluorescence intensity (a.u.); that for “GTTTACATGTGTAGATCTAATGATGCGTTCAATCTAGTTTCGGAGTCACCTAGTGCAG”, 8860 fluorescence intensity (a.u.).
As to “CCATCGTTTCTCCCCGACGCCCTCGCCATCCTCCTCGCCACGGAGTCACCTAGTGCAG”, the binding signal is 10500 fluorescence intensity (a.u.).
As to “CAAGGTTTGTTTTCTTATCAGTTACTACTGCTTTTGTGGTCGGAGTCACCTAGTGCAG”, the binding signal is 11100 fluorescence intensity (a.u.).
The result for “CCCGTCTCCTCGCCTGCCGATCTCCATCCTGCTAGCAGAGCGGAGTCACCTAGTGCAG” reads 8930 fluorescence intensity (a.u.); that for “TGGTGGTGAGGAGGAGGAGGAGGAGGGCGGGGTCGTCGTCCGGAGTCACCTAGTGCAG”, 16200 fluorescence intensity (a.u.).
For the sequence “GTGGGTTCTTTGTGGGGTCTCTTATAGTTTTCACTGCCAGCGGAGTCACCTAGTGCAG”, the binding signal was 20500 fluorescence intensity (a.u.).
Turning to “TACACCCTTGGGCCCACCTGTCAACCTCTCACCCTATATTCGGAGTCACCTAGTGCAG”, the binding signal is 11900 fluorescence intensity (a.u.).
Regarding “GCGCTACGGACGGAAGAGACGGAGTGGCACGGAATAAAGACGGAGTCACCTAGTGCAG”, the binding signal is 61600 fluorescence intensity (a.u.).
As for “ACTTGGTTCTTGCTCATCATCTTTCGCTTGCTCGTCAGCTCGGAGTCACCTAGTGCAG”, the binding signal was 8360 fluorescence intensity (a.u.).
On to “CCGTGGTTGGGGTGGTGGGCCGGGGTGTTACGTTAATGGGCGGAGTCACCTAGTGCAG”, for which the binding signal was 16500 fluorescence intensity (a.u.).
In the case of “GTGTGGTGCGAGCAGTGATATTTTCTGTGTTGGGTCTGGGCGGAGTCACCTAGTGCAG” it was 8120 fluorescence intensity (a.u.); in that of “TGCGCTCATGGCCATCCATTTTCTTCTTCTTCTTTTTTTTCGGAGTCACCTAGTGCAG”, 10300 fluorescence intensity (a.u.); in that of “GGGTGGGTTGATTTGATAGACTTCTTTTGCTTTTGATAAACGGAGTCACCTAGTGCAG”, 29100 fluorescence intensity (a.u.).
The result for “TTTGTTTTGAGCCGAACAAATCGGTAGTCAGTGGGCGGGGCGGAGTCACCTAGTGCAG” reads 11900 fluorescence intensity (a.u.); that for “GTTGGGAAGGAAAGGGAGGGGTTGGTGCTCTCCTCCTCTTCGGAGTCACCTAGTGCAG”, 9740 fluorescence intensity (a.u.); that for “AGTTACTGAGTTAGACGTCTCAAGCTGTGTCGTGGAATAACGGAGTCACCTAGTGCAG”, 8700 fluorescence intensity (a.u.).
In the case of “GCTTTTCTTTGTCCATCCATCTATCTTTTTCTCCATCTTTCGGAGTCACCTAGTGCAG” it was 8440 fluorescence intensity (a.u.); in that of “AGTTTGTCATGGTCTAAAATATTACCCAGGTGTTCTTTGACGGAGTCACCTAGTGCAG”, 8760 fluorescence intensity (a.u.).
“GAAGCTTCCTCGTCGTCCTTTGTTGGGTTGGGTTGGGTTGCGGAGTCACCTAGTGCAG”: the binding signal is 21000 fluorescence intensity (a.u.).
For “CATTTGTGGTTTGTACATATTTATATAAGTTATTATAAATCGGAGTCACCTAGTGCAG”, the binding signal is 9060 fluorescence intensity (a.u.).
The result for “ATTGGGGCGGCGGTGGCGGGCTAGGGTTTCGTAGATTCGACGGAGTCACCTAGTGCAG” reads 9960 fluorescence intensity (a.u.); that for “AGCGTTGACCATACTTAAATCACAGTTTTCTTTTCTTTTTCGGAGTCACCTAGTGCAG”, 21800 fluorescence intensity (a.u.).
As to “TGGGGATGGAGCTTGCCTGGGTGGTGGTGAGGGCGCAGTTCGGAGTCACCTAGTGCAG”, the binding signal is 8680 fluorescence intensity (a.u.).
As to “TATTCTTTCTCACGTAACGATTTTTTTTCATCATTAAGTTCGGAGTCACCTAGTGCAG”, the binding signal was 8230 fluorescence intensity (a.u.).
“TAATTGTCTTCGTCAGGATCTTCTGCTAATTGTTTGATTTCGGAGTCACCTAGTGCAG”: the binding signal was 8680 fluorescence intensity (a.u.).
In the case of “TCTTTGCAGGTCACTTCCGGGTGCTTCACATTCCGGTTAACGGAGTCACCTAGTGCAG” it was 8890 fluorescence intensity (a.u.).
For “ATTTGACGCCGTTACTTTTTTTAAAAATGTTTGGCCGTTCCGGAGTCACCTAGTGCAG”, the binding signal was 8270 fluorescence intensity (a.u.).
Regarding “GTAGTCATTCACGTGTTCCTCTTCTCCAGTACTAGTAGCTCGGAGTCACCTAGTGCAG”, the binding signal is 9710 fluorescence intensity (a.u.).
The result for “GAATCATGAGTTGGTTGGGTTGGCATTAAACTGTTTTGAGCGGAGTCACCTAGTGCAG” reads 12100 fluorescence intensity (a.u.).
Consider “TACTTATATTTACTTGCAGATCAGTTGCCTGCCAATACCGCGGAGTCACCTAGTGCAG”, for which the binding signal was 8390 fluorescence intensity (a.u.).
For the sequence “TGTGCTTCTTTTTTTAATTTCTCTCTCTGTTTGCTTCTCTCGGAGTCACCTAGTGCAG”, the binding signal is 9720 fluorescence intensity (a.u.).
Take “TTCTTTTGTTGTGTGGGTGTATGTTTTGGTTATGTGCATTCGGAGTCACCTAGTGCAG”: the binding signal is 8810 fluorescence intensity (a.u.).
With “AAAATAGGCCAATAGGGTGTTGAGAGAAAAGGAGATATATCGGAGTCACCTAGTGCAG”, the binding signal is 17500 fluorescence intensity (a.u.).
As to “CGGCTAGGGACGGGGACGACGCCGGAGTGGGTGGGGAAGGCGGAGTCACCTAGTGCAG”, the binding signal is 8680 fluorescence intensity (a.u.).
Turning to “GAGCATTGGGTTGGGCCTTCCTTTCTTGTATTCGGCTTCTCGGAGTCACCTAGTGCAG”, the binding signal is 16500 fluorescence intensity (a.u.).
As to “TAAGGGATGGGATGGTTGGCTTGGATCGAGTATATTTCTTCGGAGTCACCTAGTGCAG”, the binding signal was 18900 fluorescence intensity (a.u.).
“TAATACTCCCTCCGTATTTTAATGTATGATGCCGTTGACTCGGAGTCACCTAGTGCAG”: the binding signal was 10600 fluorescence intensity (a.u.).
In the case of “CTATTCTTGTGCATTCTGTTTTTTATCGTACATGCTACAGCGGAGTCACCTAGTGCAG” it was 11800 fluorescence intensity (a.u.).
Regarding “TAGGCTGATGGGTCTTCATGCTTCGGTTCATCTTCGTCTCCGGAGTCACCTAGTGCAG”, the binding signal is 10200 fluorescence intensity (a.u.).
On to “AAGACGAATGATCAAACACGTACTAAAAAAGTCAACGGTGCGGAGTCACCTAGTGCAG”, for which the binding signal is 11600 fluorescence intensity (a.u.).
On to “ACAGGAGAGTGATTACTTTTGCATTATTAATTGATGTTGTCGGAGTCACCTAGTGCAG”, for which the binding signal was 8400 fluorescence intensity (a.u.).
“CGAATGGTCAAACATGTAGAAAAAAGTCAACGGTGTCATCCGGAGTCACCTAGTGCAG”: the binding signal was 16900 fluorescence intensity (a.u.).

These data come from PMC7819943, “Rice protein-binding microarrays: a tool to detect cis-acting elements near promoter regions in rice”.
